Source: PubChem BioAssay (The Scripps Research Institute Molecular Screening Center)
Shown are actives, neighbours in structure and some others; about 3.5% of the full set was active somewhere.
TEAD-YAP inh – TEAD-YAP interaction inhibition, primary screen, TEAD-YAP interaction inhibitor project, luminescence, HEK-TIYL cells; TEAD-Gal4/YAP UAS-luciferase luminescence; inhibition, % at 9.12 µM; 640,000 compounds, 1.4% hits; in the data active = inhibition above about 32%
GPR151 ag – activators of human GPR151, primary screen, cell-based, PathHunter beta-arrestin, luminescence; G-protein coupled receptor 151 (Homo sapiens), Q8TDV0; PathHunter beta-arrestin GPR151 cells; activation, % at 11.2 µM; 650,000 compounds, 1% hits; in the data active = activation above about 4.9%
FBW7 activator – FBW7 E3 ligase activators, primary screen, biochemical, AlphaScreen, human; normalized activity (activation), % at 26.1 µM; AlphaScreen FBW7–phospho-cyclin E peptide binding, activator screen; 650,000 compounds, 0.13% hits; in the data active = normalized activity above about 1.9%;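 also: purified mutant Fbw7 with reduced substrate affinity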
MITF primary – MITF inhibitors, primary screen, biochemical, AlphaScreen, human; AlphaScreen MITF homodimerization, bead proximity signal; inhibition, % at 2.6 µM; 650,000 compounds, 0.91% hits; AID 1259374, 2018; in the data active = inhibition above about 50%
Target sequence (O75030 whole entry, looked up): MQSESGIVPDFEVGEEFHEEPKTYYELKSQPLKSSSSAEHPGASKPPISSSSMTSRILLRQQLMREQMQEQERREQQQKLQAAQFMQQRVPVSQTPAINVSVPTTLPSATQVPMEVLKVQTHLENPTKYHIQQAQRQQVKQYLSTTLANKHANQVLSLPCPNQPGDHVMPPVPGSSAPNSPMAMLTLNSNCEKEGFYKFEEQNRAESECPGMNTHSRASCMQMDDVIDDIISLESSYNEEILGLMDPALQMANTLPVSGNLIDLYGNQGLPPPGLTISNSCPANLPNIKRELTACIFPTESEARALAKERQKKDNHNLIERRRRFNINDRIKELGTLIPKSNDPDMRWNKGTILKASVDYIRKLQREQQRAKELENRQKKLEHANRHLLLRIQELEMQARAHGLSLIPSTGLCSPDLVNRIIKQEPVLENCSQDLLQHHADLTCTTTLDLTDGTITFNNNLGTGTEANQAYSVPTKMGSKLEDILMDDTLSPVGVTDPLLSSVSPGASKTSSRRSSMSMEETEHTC
MITF confirm – MITF inhibitors, retest of hits, confirmation, biochemical, AlphaScreen, triplicate; 4,700 compounds, 16% hits; shares compounds with MITF primary; AID 1259372, 2018; inhibition, % at 2.6 µM; AlphaScreen MITF homodimerization, biotin/His-MITF beads;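 active = inhibition above a cutoff derived from the DMSO control wells, cut at about 28% in these data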;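 also: inhibitors lower the bead chemiluminescence by keeping MITF from dimerizing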
AS interf DR – AlphaScreen optical interference compounds, dose response, counter-screen, biochemical, HTS. shares compounds with MITF primary. AlphaScreen optical interference counterscreen, cell-free. IC50, µM. 480 compounds, 6% hits. AID 1259373, 2018; call rule not given here
AS interf ctr – AlphaScreen optical interference compounds, counter-screen for MITF inhibitor project, biochemical, triplicate. AID 1259376, 2018. LysRS AlphaScreen counterscreen, signal interference. inhibition, % at 2.6 µM. 4,700 compounds, 7.6% hits. shares compounds with MITF primary;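 active = inhibition above a cutoff derived from the DMSO control wells, cut at about 30% in these data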
A number is an active result; n = inactive; x = not tested or not shown.

SMILES	TEAD-YAP inh	GPR151 ag	FBW7 activator	MITF primary	MITF confirm	AS interf ctr	others
CCC(C)NCCCCOc1ccc(C)cc1[N+](=O)[O-] (configuration not stated)	n	n	n	70	n	n
O=C(Cc1ccc(Br)cc1)Nc1ncc([N+](=O)[O-])s1	n	n	n	n	x	x
O=C(O)c1ccc(CS(=O)(=O)c2ccccc2)o1	n	n	n	56	74	n	AS interf DR=n
CCOc1ccccc1CN(C)CCc1ccccn1	n	n	n	88.8	n	n
CCCCSc1nnc2c(n1)OC(c1ccccc1OC)Nc1ccccc1-2 (configuration not stated)	n	n	n	n	x	x
O=C(NCCc1ccccc1)c1ccc(OC2CCN(C(=O)c3cnsn3)CC2)cc1	n	n	n	n	x	x
CCOc1ccc(N=Cc2c(C(=O)O)[nH]c3ccccc23)cc1	n	n	n	n	x	x
CCOc1ccc(C(CC(=O)O)NC(=O)c2ccc(C)c([N+](=O)[O-])c2)cc1OC (configuration not stated)	n	n	n	n	x	x
CCc1nn(-c2ccccc2)c2nc(-c3ccc(O)c(OC)c3)c3cc(OC)c(OC)cc3c12	n	n	n	n	x	x
C=CCn1c(SCC(=O)NCc2ccc3c(c2)OCO3)nc2scc(-c3ccccc3)c2c1=O	n	n	n	57	n	n
COc1cccc(CN2CCN(C(=O)c3cccc(Cl)c3)CC2)c1	n	n	n	57.6	n	n
CCOc1cc(CN2CCN(Cc3c[nH]c4ccccc34)CC2)ccc1OC	n	n	n	60	n	n
Cc1c(C(=O)NCCCN2CCN(C)CC2)sc2ncn(CC(=O)N3CCCCC3C)c(=O)c12 (configuration not stated)	n	n	n	n	x	x
O=C(Nc1cc(=O)c2ccccc2o1)OCc1ccccc1	n	n	n	n	x	x
COc1ccccc1NC(=O)CN1CCN(c2nccn2-c2ccc(C)cc2)CC1	n	n	n	n	x	x
Cc1ccc(N=C2NC(=O)CC(C(=O)Nc3ccc(Cl)cc3)S2)cc1C (configuration not stated)	n	n	n	78.2	n	n
C=CCOc1ccc(/C=N/NC(=O)CSc2nc(C)cc(C)n2)cc1	n	n	n	n	x	x
COc1ccc(CNCCSc2nccn2C)cc1	n	n	n	70	n	n
CN1CCN(C(=O)CN(c2cccc(Cl)c2)S(=O)(=O)c2ccc(Cl)cc2)CC1	n	n	n	n	x	x
S=c1[nH]nc(-c2cccnc2)n1/N=C/C=C/c1ccco1	n	n	n	70.8	76.8	n	AS interf DR=n
COc1cc(OC)cc(C(=O)N2CCN(Cc3cccc(Cl)c3)CC2)c1	n	n	n	52	n	n
O=C(NCc1ccsc1)c1ccc(-c2ccccc2)cc1	n	n	n	n	x	x
CC(C)c1ccc(NC(=O)CNCC(c2ccccc2)N(C)C)cc1 (configuration not stated)	n	n	n	65	n	n
COc1ccc(CN2CCN(C(=O)c3ccccc3)CC2)c(OC)c1	n	n	n	60	n	n
N#CC1=c2/c(=C/c3ccco3)c(N)c(C#N)n2C(=O)C(c2ccco2)S1 (configuration not stated)	n	n	n	68	47	n	AS interf DR=n
SMILES	TEAD-YAP inh	GPR151 ag	FBW7 activator	MITF primary	MITF confirm	AS interf ctr	others
O=C(CC1(O)C(=O)Nc2ccc([N+](=O)[O-])cc21)c1ccccc1 (configuration not stated)	n	n	n	69	n	n
c1ccc2c(N3CCC4(CC3)OCCO4)nnc(Cc3ccncc3)c2c1	n	n	n	n	x	x
O=S(=O)(c1ccc(Cl)s1)N1CCN(c2nc3c(F)cccc3s2)CC1	n	n	n	n	x	x
O=[N+]([O-])c1ccccc1S(=O)(=O)N1CCN(Cc2ccccc2C(F)(F)F)CC1	n	n	n	61	n	n
Clc1ccc(-c2cn3ccccc3n2)cc1	n	n	n	n	x	x
COc1ccccc1N1CCN(C(=O)CSc2nc3ccccc3c(=O)n2NC(=O)c2ccccc2)CC1	n	n	n	75	n	n
CCN1CCN(CCOc2cccc(C(F)(F)F)c2)CC1	n	n	n	60.7	n	n
COc1cccc2c(SCC(=O)N/N=C/c3ccc(O)cc3O)cc(C)nc12	n	n	n	n	x	x
CCOc1ccc(CN(C)CCc2ccccn2)cc1	n	n	n	88	n	n
COCCNC(=S)NNC(=O)c1cc(Cl)ccc1OC	n	n	n	63.0	n	n
O=C(NCc1ccccc1)N1CCN2C(=O)[C@@H]3CCCN3C(=O)[C@H]2C1	n	n	n	77	74	n	AS interf DR=n
CC1(CCC(=O)N2CCC(n3nccc3NC(=O)CCOc3ccccc3)CC2)CC1	n	n	n	n	x	x
CCC(C)c1ccccc1OCCCN1CCOCC1 (configuration not stated)	n	n	n	61	n	n
COc1cccc(CN2CCN(S(=O)(=O)c3ccccc3[N+](=O)[O-])CC2)c1	n	n	n	66	n	n
CN(C)CCCOc1ccc(-c2cccc(F)c2)cn1	n	n	n	n	x	x
CCOc1ccc(CC(=O)Nc2ccccc2)cc1OCC	n	n	n	n	x	x
Cc1ccccc1OCC(=O)Nc1sc2c(c1C(=O)Nc1ccccc1C(F)(F)F)CCC(C(C)(C)C)C2 (configuration not stated)	n	n	n	n	x	x
CCC(=O)c1ccccc1OCCN1CCN(CC)CC1	n	n	n	68.2	n	n
NS(=O)(=O)c1ccc(CNc2ccc3ncc(-c4cccc5cccnc45)n3n2)cc1	n	n	n	n	x	x
CC(C)C[C@H]1C(=O)N2CCN(C(=O)NC3CCCCC3)C[C@@H]2C(=O)N1C	n	n	n	70	71	n	AS interf DR=n
CCn1c2ccccc2c2cc(CN3CCN(C(=O)c4ccc(F)cc4)CC3)ccc21	n	n	n	55	n	n
CCSc1ccc(NS(=O)(=O)c2ccc(Cl)cc2)cc1	n	n	n	n	x	x
CCc1ccc(-c2cc(C(=O)Nc3ccc(C(=O)OC)cc3)c3ccccc3n2)cc1	n	n	n	n	x	x
c1ccc2[nH]c(CNc3cc(-c4ccc(N5CCOCC5)nc4)ncn3)nc2c1	n	n	n	n	x	x
CCCNC(=O)c1cnc(NC2CCN(Cc3ccccc3)CC2)s1	n	n	n	73.9	n	n
Cc1c(Cl)cccc1NC(=O)CC(NCc1ccccn1)C(=O)O (configuration not stated)	n	n	n	90	62	100
O=C1c2cccnc2C(=O)N1c1ccc(N2C(=O)c3cccnc3C2=O)c(Cl)c1	n	n	n	70	n	31
O=C(CNCC1CCCCC1)Nc1ccc(CN2CCCCC2)cc1	n	n	n	63.3	n	n
COC(=O)c1c(N)sc(C(=O)N2CCCCC2)c1C	n	n	n	n	x	x
O=C(/C=C/c1c(Cl)cccc1Cl)NCc1cccnc1	n	n	n	n	x	x
